Screens from PubChem BioAssay.
M18AAP inhibitor – blocks P. falciparum M18 aspartyl aminopeptidase | recombinant PfM18AAP, H-Glu-NHMec fluorogenic cleavage | inhibition, % at 7.35 µM | hit rate 1.2% among 290,000 | AID 1822;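 active = inhibition above the campaign mean inhibition over all tested compounds plus 3 SD, cut at about 28% in these data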
SMARCA2 act – SMARCA2 function activation, primary screen; activation, % at 9.1 µM; MG213 cells, MMTV-luciferase reporter, dexamethasone, overnight; hit rate 1% among 370,000; in the data active = activation above about 7.8%
ALR H2O2 inh – blocks human ALR sulfhydryl oxidase activity; purified ALR, DTT oxidation, H2O2 HRP-luminol luminescence; inhibition, % (test concentration not listed); hit rate 3.8% among 290,000;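 active = mean replicate inhibition above about 79%, with every replicate also reaching it, limit read from the data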
Target sequence (P55789 whole entry, looked up): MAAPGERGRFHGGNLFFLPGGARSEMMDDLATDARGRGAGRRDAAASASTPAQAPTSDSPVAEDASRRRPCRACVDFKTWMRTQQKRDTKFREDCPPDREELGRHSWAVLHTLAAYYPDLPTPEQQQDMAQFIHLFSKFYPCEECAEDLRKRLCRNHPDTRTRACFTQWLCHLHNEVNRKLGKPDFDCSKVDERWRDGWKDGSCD
beta cell repl – inducers of beta-cell replication in MIN6 cells; MIN6 cells proliferation, ATPlite luminescence, 48 h; cells starved in 0.2% serum; 100% = growth in 10% serum; hit rate 0.29% among 330,000; AID 2380; proliferation, % at 10 µM;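 active = compounds whose signal lies at least 3.5 SD above the mean of all wells on their plate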
Exocytosis inh – lytic granule exocytosis inhibition; hit rate 0.66% among 360,000; TALL-104 LAMP-1 surface exposure, flow cytometry; cells stimulated with thapsigargin and PMA; inhibition, % at 10 µM;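 active = inhibition above about 55%, limit read from the data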
GASC-1 inh – blocks human GASC-1 demethylase activity. Q9H3R0. GST-JMJD2C(1-420) H3K9me3 demethylation, DELFIA europium. inhibition, % at 2.35 µM. hit rate 0.069% among 330,000. AID 2099;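 active = more than half of a compound's replicate wells show inhibition beyond 50%, single wells judged on their own value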;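 note: signal counts dimethyl H3K9 product captured on neutravidin plate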
Target sequence (Q9H3R0 1-420 limits assumed): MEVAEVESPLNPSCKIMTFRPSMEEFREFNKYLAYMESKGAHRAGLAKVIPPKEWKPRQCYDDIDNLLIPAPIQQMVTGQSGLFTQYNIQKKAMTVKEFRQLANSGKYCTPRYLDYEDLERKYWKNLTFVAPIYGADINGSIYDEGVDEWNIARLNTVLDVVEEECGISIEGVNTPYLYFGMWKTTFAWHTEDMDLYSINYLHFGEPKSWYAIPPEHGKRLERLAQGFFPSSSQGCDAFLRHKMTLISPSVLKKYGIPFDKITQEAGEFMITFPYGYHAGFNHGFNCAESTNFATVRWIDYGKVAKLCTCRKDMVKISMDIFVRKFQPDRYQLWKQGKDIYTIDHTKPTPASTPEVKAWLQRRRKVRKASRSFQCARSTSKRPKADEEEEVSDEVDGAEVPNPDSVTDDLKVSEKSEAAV
Each line names hits and unclear results; the compound was inactive in the other large screens. Shown are actives, neighbours in structure and some others; about 5.4% of the full set was active somewhere.

N#C/C(=C\c1ccc(O)c(O)c1)C(=O)NCCc1ccccc1	ALR H2O2 inh 98 (no result: M18AAP inhibitor, GASC-1 inh)
COc1ccc(CCn2c(-c3ccc(C(C)(C)C)cc3)n[nH]c2=S)cc1OC	SMARCA2 act 7.9 (no result: GASC-1 inh)
CCN1/C(=N\N)c2cccc3cccc1c23	Exocytosis inh 95.3
CCOC(=O)CN1NC2(CCCCCCC2)NC1=S	none
Cn1c(SCC(=O)N2CCCC2=O)nnc1-c1ccccc1F	GASC-1 inh 55
COC(=O)c1cc2c(c3c4cc(C#N)ccc4n(S(=O)(=O)c4ccc(C)cc4)c13)C(=O)N(C)C2	none (no result: M18AAP inhibitor, ALR H2O2 inh, beta cell repl, Exocytosis inh, GASC-1 inh)
O=C(NC1CCCCCC1)C1CCN(S(=O)(=O)c2cnc[nH]2)CC1	none
COc1ccc(/C(C)=N/NC(=O)c2ccccc2N)cc1	SMARCA2 act 7.9
COc1cc(C(Nc2ccccn2)c2ccc3ccc(C)nc3c2O)cc(OC)c1O (configuration not stated)	M18AAP inhibitor 30, Exocytosis inh 105 (no result: SMARCA2 act)
C[C@H](O)[C@@H]1C(=O)N2CCc3ccc(N4CCN(C)CC4)cc3[C@@H]2C[C@@H]1N(C)C(=O)NC1CCCCC1	SMARCA2 act 7.9 (no result: M18AAP inhibitor, ALR H2O2 inh, beta cell repl, GASC-1 inh)
COc1ccc2c(c1OC)C(=O)N(c1ccc(F)cc1)C2	none
COc1cc(/C=N\Nc2nc3ccccc3[nH]2)cc(OC)c1OC	ALR H2O2 inh 99
O=C(Cn1nc(-c2ccccc2)ccc1=O)NCCc1cccc(F)c1	none (no result: M18AAP inhibitor, ALR H2O2 inh, beta cell repl, Exocytosis inh, GASC-1 inh)
CCOC(=O)c1oc2cccc(O)c2c1CN(Cc1ccccc1)C(C)=O	ALR H2O2 inh 85
CCc1c(C)nc(SCc2cccnc2)[nH]c1=O	ALR H2O2 inh 98.8 (no result: SMARCA2 act)
NC(c1ccccc1)c1csc(Nc2ccc(C(=O)c3ccccc3)cc2)n1 (configuration not stated)	none (no result: M18AAP inhibitor, ALR H2O2 inh, beta cell repl, GASC-1 inh)
Clc1nc(-c2cccnc2)nc2scc(-c3ccccc3)c12	ALR H2O2 inh 97
C/C(=N/Nc1ccc(C(=O)O)cc1)c1ccc(O)c(O)c1O	M18AAP inhibitor 52 (no result: ALR H2O2 inh)
CCc1nc2ccc(C(=O)Nc3cccc(NS(C)(=O)=O)c3)cn2c1N(CC)Cc1cccc(Br)c1	none (no result: M18AAP inhibitor, ALR H2O2 inh, beta cell repl, GASC-1 inh)
Cc1ccc(-c2nc(CS(=O)CC(=O)NCCN3CCCCCC3)c(C)o2)cc1 (configuration not stated)	ALR H2O2 inh 98
Nc1ccccc1NC1=CC(=O)CC(c2ccco2)C1 (configuration not stated)	SMARCA2 act 7.9, ALR H2O2 inh 84
COc1ccc(Cn2c(-c3ccc(OC)cc3)n[nH]c2=S)cc1	ALR H2O2 inh 94.7
O=C(NNC(=O)c1ccc(F)cc1F)c1ccc2c(c1)OCO2	none
CCN(CC)c1ccc(NC(=O)/C=C\c2ccccc2Cl)cc1	none
CC(=O)N1C[C@H]2CON(C)[C@H]2C[C@H]1c1ccccc1-c1ccccc1	none (no result: M18AAP inhibitor, ALR H2O2 inh, beta cell repl, Exocytosis inh, GASC-1 inh)
O=C(CSCc1ccccc1Br)NC1CC1	ALR H2O2 inh 98
O=C(c1cccc(Cl)c1)C1CCCN(Cc2ccc(N3CCNC3=O)cc2)C1 (configuration not stated)	ALR H2O2 inh 96
CCOc1ccc(-c2nc(CSCC(=O)NC3CC3)c(C)o2)cc1	ALR H2O2 inh 98.6 (no result: SMARCA2 act)
CCCCOCCCNC(=O)C[C@H]1C[C@@]2(C(=O)OC)C(=C[C@H](C(C)C)O[C@@H]2C2CC2)N(Cc2ccc3c(c2)OCO3)C1=O	none (no result: M18AAP inhibitor, ALR H2O2 inh, beta cell repl, Exocytosis inh, GASC-1 inh)
COc1ccc(/C=N/NC(=O)Cn2nnc3ccccc32)cc1OC	none
COc1cc(CNc2ccc(N3CCOCC3)cc2)cc(Br)c1OC	ALR H2O2 inh 98
Brc1ccc(-c2nn3c(-c4ccccc4)nnc3s2)o1	none (no result: M18AAP inhibitor, ALR H2O2 inh, beta cell repl, Exocytosis inh, GASC-1 inh)
COC(=O)C1C(C(C)C)N(c2ccccc2)OC1(C)O (configuration not stated)	ALR H2O2 inh 86.0
CCOc1cc(C=NN2CCCCCC2)ccc1O	none (no result: M18AAP inhibitor, ALR H2O2 inh, beta cell repl, GASC-1 inh)
CCCc1ccc(/C=C2\C(=O)c3ccccc3C(O)=C2C(=O)OCC)cc1	none (no result: SMARCA2 act, Exocytosis inh)
O=C(OCc1ccc(Br)cc1)c1cnc(Cl)c(Cl)c1	Exocytosis inh 61 (no result: ALR H2O2 inh)
CCOc1cnn(-c2cc(Oc3ccc(C)cc3)ncn2)c(=O)c1Cl	none
O=C1CC(c2ccc(O)c(O)c2)Oc2c1ccc(O)c2O (configuration not stated)	ALR H2O2 inh 98 (no result: M18AAP inhibitor, GASC-1 inh)
c1ccc2c(-c3csc(-c4ccncc4)n3)c[nH]c2c1	ALR H2O2 inh 99
COc1ccccc1N1CCN(C(=O)CSc2ccccc2)CC1	ALR H2O2 inh 98.7
COc1ccc(-n2c(SCC(N)=O)nc3sc4c(c3c2=O)CCN(C)C4)cc1	none
Nc1c(-c2ccccc2)nc2ncccn12	none (no result: M18AAP inhibitor, ALR H2O2 inh, beta cell repl, GASC-1 inh)
Cc1ccc(S(=O)(=O)NNC(=S)Nc2cccc(F)c2)cc1	ALR H2O2 inh 99
CCCCN1/C(=C/c2ccc3ccccc3[n+]2CC)Sc2ccccc21	Exocytosis inh 74 (no result: SMARCA2 act, ALR H2O2 inh)
O=C1OCCC1=Cc1ccccc1	none (no result: M18AAP inhibitor, ALR H2O2 inh, beta cell repl, GASC-1 inh)
COc1cc(-c2nnc3sc(-c4ccco4)nn23)cc(OC)c1OC	ALR H2O2 inh 98.2
CCCC1CCC2(CCC(=O)N2CCC#N)CC1 (configuration not stated)	none (no result: M18AAP inhibitor, ALR H2O2 inh, beta cell repl, Exocytosis inh, GASC-1 inh)
C=CCn1c(SCc2cccc(C(F)(F)F)c2)nnc1-c1ccc(OC)cc1	none (no result: M18AAP inhibitor, ALR H2O2 inh, beta cell repl, Exocytosis inh, GASC-1 inh)
O=C1NN(c2ccccc2)C(=O)/C1=C\c1ccccc1	ALR H2O2 inh 90
NC(N)=N/N=C/c1ccc(OCc2ccc(Cl)cc2)cc1	Exocytosis inh 73
COc1ccc(-c2csc(NC(=O)CC(C)C)n2)cc1	none
CCc1ccc(N=C2NC(=O)/C(=C/c3cc(Br)c(OCC(=O)O)c(OC)c3)S2)cc1	ALR H2O2 inh 98
O=C(CN1C(=O)/C(=C/c2ccco2)SC1=S)Nc1ccc(O)c(C(=O)O)c1	none
CCn1c(CC(=O)Nc2ccc(Cl)c(Cl)c2)nnc1SCc1ccc(Cl)cc1	none
COc1cc(OC)c(C2SCCS2)c(OC)c1	ALR H2O2 inh 99
CCOC(=O)[C@]12CCCC=C1N(CCCOC)C(=O)[C@@H]2CC(=O)N1CCSCC1	none (no result: M18AAP inhibitor, ALR H2O2 inh, beta cell repl, Exocytosis inh, GASC-1 inh)
O=C(CNC(=O)c1ccccc1F)OCc1csc(-c2ccccc2)n1	ALR H2O2 inh 99
C[C@@H]1[C@@H](O)C[C@@]2(C[C@H](O)c3ccccc3O2)O[C@H]1c1ccccc1	none (no result: M18AAP inhibitor, ALR H2O2 inh, beta cell repl, Exocytosis inh, GASC-1 inh)
O=C(/C=C/Nc1ccccc1O)c1ccco1	none
